The full ranking holds about 9,900 sequences; the median of “r (bound/input frequency ratio)” is about 0.7, and the highest 2% start at about 6.5. This is one part of a sample in which the highest values are shown more often than they occur.
B1: ENSMUSG00000061578.815|Ksr2 (ssRNA)
RNA: GGGAGUUCUACAGUCCGACGAUCGCUUCGAUAUCCGCAUGCUAUGGGACUCUUUUUAUGAGGAACCAGUCCUGUUGAAUCGGGGUGCUCUGUAUUAGUUAUUUUUGUAACUUGUGAUUGUAACCAAAUGCCCGAUAGAAACAGCAUUCUGGCUCACAGUUUCAAAGGGCUCAGUCCAUAGCUGCCUGACUCUGUGUUUCUAGGCCUUUCUUGAGGCAAGUGUUCAUCAUGAUAGUGUGAGGGUGAGGAGGAGUUUCUUCAUGGCAAACAGGAAGCAAAGAGCAAUACAGGAAAAGGUCAGGGGCUCUUGCGGUCGCACUAGUGUGGAAUUCUCGGGUGUCAAGG
B2: ENSMUSG00000061578.1222|Ksr2|31:35;225:229 (ssRNA)
RNA: GGGAGUUCUACAGUCCGACGAUCGCUUCGAUAUCCGCAUGCUAGAAUGAGCCGCUGGGAUAUUGACAUGGAGAACACAUGAUGGAAAAAGCCUCCACACCCAACAUAACUCUCCAGAGAGAUAUUGAAAGUGAUGGGCAGAGAGUCUGACAAUGACCCAGGGGUCAUUGUGAGUCCUAGGCUGAAUCUGUAAUGGGGUCCAAAGUGCAGGAGAGACUGCAUUCACCUUGUUGGUGGGGUGGGGCUUCUUUCAUUACUUUAAGUAUCUCAUACGGCUUGAGGCAUGGGAAACAGCACCUUGUCUCUCUUGCGGUCGCACUAGUGUGGAAUUCUCGGGUGUCAAGG
B3: ENSMUSG00000022095.104|Fam160b2 (ssRNA)
RNA: GGGAGUUCUACAGUCCGACGAUCGCUUCGAUAUCCGCAUGCUAGCUGUUGCAAAAUUCCCAACUGCCUCCUGGCAGAGGCCCAAAGUAUGCUCUGCGCCCAGGCGGGGGCAGCUGCUAACAAGAGCCCUGGCGCAGCUGCAGCCAGGGCAGGCGAGAGCCUUGGAGCUGGGUGCCAGGCUCCAGCUCCAGCUCCAGCUGGUUCCUCUCUGGCGCCUUCUGAACCCGUCUCAGCAAGUCCGAAACACCUGGGCAGAGAGGUCAUUGACCAGGGAUGGGGGCCCUUGCCCUCUGAAUCCUGCCCACUCUUGCGGUCGCACUAGUGUGGAAUUCUCGGGUGUCAAGG
B4: ENSMUSG00000061578.919|Ksr2|82:86 (ssRNA)
RNA: GGGAGUUCUACAGUCCGACGAUCGCUUCGAUAUCCGCAUGCUACAAUUCUACCCAUGACAGACAUGUCCCAUCCAUGAGCCCAGAUAGUCAAAGACUUCAGCACAAGGGUGUUUAGAGUAGGCACACACGAAGUAUCAAUAAGGUUAUUGAGAUGAGGAUUUAGAAAGAUCCAUGUAUAAAAGGUCUAGAAGGAUGAAGAUCUAAAACAAGAAGACUGCAUGUUAACGCUCCUGCCACUGUUGCCCCUUCCUUUACCCUUGGCAGACAUUGCUAAUCAAUCUCAGCACAGUUUCCAACCACAGCUCUUGCGGUCGCACUAGUGUGGAAUUCUCGGGUGUCAAGG
B5: ENSMUSG00000061578.806|Ksr2 (ssRNA)
RNA: GGGAGUUCUACAGUCCGACGAUCGCUUCGAUAUCCGCAUGCUACCUCUCUCCAAUCUUUACCUUUGCCUCUACUAGAUGAUCUUGCAUCUGUCUUUGUGGGACUCUUUUUAUGAGGAACCAGUCCUGUUGAAUCGGGGUGCUCUGUAUUAGUUAUUUUUGUAACUUGUGAUUGUAACCAAAUGCCCGAUAGAAACAGCAUUCUGGCUCACAGUUUCAAAGGGCUCAGUCCAUAGCUGCCUGACUCUGUGUUUCUAGGCCUUUCUUGAGGCAAGUGUUCAUCAUGAUAGUGUGAGGGUGAGGAGCUCUUGCGGUCGCACUAGUGUGGAAUUCUCGGGUGUCAAGG
B6: ENSMUSG00000043670.134|Diras1 (ssRNA)
RNA: GGGAGUUCUACAGUCCGACGAUCGCUUCGAUAUCCGCAUGCUACCUGGCCACCCCGAGUACCACCUCUGGAAUAGCAGACGCCCACAGCACAAGCCCAGGACUGUCCCUUCAGGGGAGGCACACUGGAACCCUGAACUUGGAGUGUGGAGUGGCUGCCUGGACACUGCCCACCUGGACACCAGCCUUCUGCUGAGAUAGAGACCUUGGCACAGUGGCACCUCGACAGCCACCCCGACUGGGGGUUUGGGGUGCUGAGGGUGGGGUGCCCAGCUGAGAGUCUAUCAGCAAAGUCCCUGUGUGCGCUCUUGCGGUCGCACUAGUGUGGAAUUCUCGGGUGUCAAGG
B7: ENSMUSG00000058297.456|Spock2|123:127 (ssRNA)
RNA: GGGAGUUCUACAGUCCGACGAUCGCUUCGAUAUCCGCAUGCUAUCACACAGGUCAGAUUAUUGUCGGUCCUGCGGGCCUCAUCCUUGAAUAAGCUGCCUGCCCAGUUCCUCCAUCCGUGUUCCUGCCUGCUCCCGUUCCCUUGUUGCGGGCAGGAGAGGUAGGGCACACAUGGAAAGAGUUCAACCAAAUUACGGCAGCACCACAUCUUGCCGAGCCCUGGAGCUGCCCUACUAAGAGCCUCCUUAGCCCUGGGUGCUGGGAAGGAUGGUGUACGUUGGGGAAGUUUGAGGUUGGAGAGAGUACUCUUGCGGUCGCACUAGUGUGGAAUUCUCGGGUGUCAAGG
B8: ENSMUSG00000043670.212|Diras1 (ssRNA)
RNA: GGGAGUUCUACAGUCCGACGAUCGCUUCGAUAUCCGCAUGCUAGUGUGUGUGGAUGGGUGUGUGUCUGUCUUGGGAUGGGGUGUUCUUGCACCACUUUGUGUUCUUAGUGAGACCACAGUGUAAGUGGCCGUGUGUGUGUGUGGGGGGGGGCACCUAGACAUUGUGGUGUGUCUGUAUGGCUCUGUGUUUUCAGGGGUGGGUGACACAGGCCUGUCUGAUGAGCACCAGGUCUGUUCCAGGCUGUGGCAAGCUGGCUCCUGGCUCAGAAGUGACAAAGCUGCAGUACAGAGGCCUCAGUGUGACUCUUGCGGUCGCACUAGUGUGGAAUUCUCGGGUGUCAAGG
B9: ENSMUSG00000043670.209|Diras1 (ssRNA)
RNA: GGGAGUUCUACAGUCCGACGAUCGCUUCGAUAUCCGCAUGCUAUUCUGUGUUUAUGUGCCUGUGUGUGUGGAUGGGUGUGUGUCUGUCUUGGGAUGGGGUGUUCUUGCACCACUUUGUGUUCUUAGUGAGACCACAGUGUAAGUGGCCGUGUGUGUGUGUGGGGGGGGGCACCUAGACAUUGUGGUGUGUCUGUAUGGCUCUGUGUUUUCAGGGGUGGGUGACACAGGCCUGUCUGAUGAGCACCAGGUCUGUUCCAGGCUGUGGCAAGCUGGCUCCUGGCUCAGAAGUGACAAAGCUGCAGUCUCUUGCGGUCGCACUAGUGUGGAAUUCUCGGGUGUCAAGG

Target: TDP-43 (Homo sapiens, UniProt Q13148 1-414)
Test: RNA Bind-n-Seq with designed 260-mer pool; 25 mM Tris-HCl, 150 mM KCl, 3 mM MgCl2, BSA (printed 500 mg/mL), 20 units/mL SUPERase IN; pH not stated; 500 nM RNA pool, 1 h, 4 C; TDP-43 5, 50, 500 nM; high values mean tight binding
Settings: protein: recombinant; tags: SBP (GST cleaved off with PreScission; pGEX-GST-SBP)
Procedure, shortened: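 Recombinant SBP-tagged TDP-43 at 5, 50 or 500 nM was captured on streptavidin beads, then incubated 1 h at 4 °C with 500 nM of an in vitro-transcribed 260-nt 3′ UTR oligo pool in 25 mM Tris-HCl, 150 mM KCl, 3 mM MgCl2, BSA and SUPERase IN. Bound RNA was washed, eluted with biotin, reverse transcribed, PCR-amplified and sequenced. Binding is R, each oligo's mapped-read-normalized abundance in the bound sample divided by its abundance in input. Duplicates used two independent protein batches.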

TDP-43, sequence (Q13148 whole entry): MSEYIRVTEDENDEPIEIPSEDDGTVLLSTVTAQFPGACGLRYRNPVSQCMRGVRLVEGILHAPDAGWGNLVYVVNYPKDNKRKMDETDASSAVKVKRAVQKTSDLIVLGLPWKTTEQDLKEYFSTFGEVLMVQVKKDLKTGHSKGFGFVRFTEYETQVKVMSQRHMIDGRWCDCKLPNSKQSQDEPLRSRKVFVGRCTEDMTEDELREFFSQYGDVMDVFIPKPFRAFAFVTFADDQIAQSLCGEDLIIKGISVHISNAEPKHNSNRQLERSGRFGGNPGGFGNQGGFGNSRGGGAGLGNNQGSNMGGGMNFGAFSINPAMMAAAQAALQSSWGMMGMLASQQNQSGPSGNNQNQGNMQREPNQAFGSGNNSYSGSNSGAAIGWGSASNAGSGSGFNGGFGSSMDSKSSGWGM

Binder | binding signal
B1 | 2.37 R (bound/input frequency ratio)
B2 | 0.49 R (bound/input frequency ratio)
B3 | 0.438 R (bound/input frequency ratio)
B4 | 0.397 R (bound/input frequency ratio)
B5 | 0.325 R (bound/input frequency ratio)
B6 | 0.868 R (bound/input frequency ratio)
B7 | 0.829 R (bound/input frequency ratio)
B8 | 6.14 R (bound/input frequency ratio)
B9 | 5.23 R (bound/input frequency ratio)
